# Source: PubChem BioAssay (NCI)
# This is part of a sample that, as a whole, favours compounds with a hit. Of some 79,000 tested, about 15% had one in any assay. Values without a mark were called inactive. The source made the active and inactive calls. No stated cut-off is given here; in the data, active means growth inhibition above about 70%; inactive means the rest. Where a SMILES comes first, the peptide text is derived from it. [ ]: non-standard residue; d: D form. The star is where a group is joined. Phe(4-NO2) = N[CH](Cc1ccc([N+](=O)[O-])cc1)C(=O)O; Boc = CC(C)(C)OC(=O)*
# Columns and labels:
# [1] = NCI Yeast Anticancer Drug Screen. Data for the rad50 strain (AID 155);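 further: 0% = growth of vehicle-only cultures of the same strain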; settings: S. cerevisiae rad50 strain growth inhibition, hits give high values
# In short: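 Genetically altered yeast (DNA repair pathway); compound treatment; growth inhibition vs vehicle ctrl.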
# [2] = NCI Yeast Anticancer Drug Screen. Data for the mec2-1 strain (AID 157); settings: S. cerevisiae mec2-1 strain, hits give high values
# In short: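 Cells of the genetically defined mec2-1 yeast strain are incubated with test compound. Inhibition of growth is calculated against vehicle-treated controls.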
# [3] = NCI Yeast Anticancer Drug Screen. Data for the sgs1 mgt1 strain (AID 161);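 further: 0% = growth of cultures given vehicle only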; settings: S. cerevisiae sgs1 mgt1 strain, hits give high values
# In short: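 Test agents were incubated with a DNA-repair-mutant yeast strain. Growth was then read and compared against vehicle-treated controls.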
# [4] = NCI Yeast Anticancer Drug Screen. Data for the cln2 rad14 strain (AID 165);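 further: 0% = growth equal to vehicle treated cultures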; settings: S. cerevisiae cln2 rad14 strain, hits give high values
# In short: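 The screen exposed genetically defined yeast (cln2 rad14) to test compounds and scored growth inhibition relative to vehicle-treated controls.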
# [5] = NCI Yeast Anticancer Drug Screen. Data for the bub3 strain (AID 167); settings: S. cerevisiae bub3 mutant strain, hits give high values
# In short: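 Yeast carrying a defined mutation is treated with each compound, and growth is compared with that of vehicle-exposed cells to give inhibition.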
# [6] = NCI Yeast Anticancer Drug Screen. Data for the mlh1 rad18 strain (AID 175); settings: S. cerevisiae mlh1 rad18 strain growth inhibition, hits give high values
# In short: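 Compound-treated yeast growth, normalised to vehicle controls. Strain bears defined DNA repair mutations.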
# [7] = at 5.0 µM (retest, dose inferred, filed as 0.5)
# [8] = at 50.0 µM (retest, dose inferred, filed as 5.0)
SMILES,"growth inhibition [1, 7]","growth inhibition [1, 8]",growth inhibition ([1]; at 50.0 µM),"growth inhibition [2, 7]","growth inhibition [2, 8]",growth inhibition ([2]; at 50.0 µM),"growth inhibition [3, 7]","growth inhibition [3, 8]",growth inhibition ([3]; at 50.0 µM),"growth inhibition [4, 7]","growth inhibition [4, 8]",growth inhibition ([4]; at 50.0 µM),"growth inhibition [5, 7]","growth inhibition [5, 8]",growth inhibition ([5]; at 50.0 µM),"growth inhibition [6, 7]","growth inhibition [6, 8]",growth inhibition ([6]; at 50.0 µM)
CCC(C)(O)Cc1cnccn1 (configuration not stated),3%,1%,1.75%,0%,1%,-2.7%,2%,-3%,7.25%,-1%,-2%,14.8%,0%,1%,12.1%,-10%,2%,9.25%
CS(=O)(=O)OCCN(CCOS(C)(=O)=O)c1ccc(C=Nc2cccc(Br)c2)c(Cl)c1,1%,22%,41.5%,-3%,1%,-2.3%,-3%,12%,2.5%,-4%,-4%,-49.9%,0%,1%,6.85%,5%,36%,68.5%
CNC(=S)N/N=C(\C=N\NC(=S)NC)c1ccccc1,7%,32%,74.7% (active),-14%,35%,37%,3%,37%,82.4% (active),9%,30%,37.8%,-1%,25%,59.5%,0%,44%,66.8%
O=c1c(-c2ccccc2)c(-c2ccccc2)c1=O,-98%,84% (active),97.7% (active),-37%,89% (active),96.2% (active),-36%,77% (active),63.1%,-49%,76% (active),95.3% (active),-38%,84% (active),96.8% (active),-85%,69%,85.5% (active)
CCOc1cc2c(cc1Cc1c(OC)cc(OC)cc1OC)OCO2,5%,27%,46%,3%,31%,16.5%,8%,57%,88% (active),4%,30%,46.8%,4%,63%,77.8% (active),7%,73% (active),83.3% (active)
ClC1=CC(Cl)=C2N=C(C(Cl)(Cl)Cl)N=C3N=C(C(Cl)(Cl)Cl)N=C1N32,29%,80% (active),99.3% (active),4%,88% (active),99.5% (active),44%,85% (active),99.2% (active),12%,57%,99% (active),21%,94% (active),99.3% (active),36%,86% (active),99% (active)
CNC(=O)CCC(NC(=O)OC(C)(C)C)C(=O)NC(Cc1ccc([N+](=O)[O-])cc1)C(=O)NCC(=O)NC (configuration not stated) (Boc-Glu(NHMe)-[Phe(4-NO2)]-Gly-NHMe; configuration not given here),9%,-1%,-5.5%,-3%,2%,-1.65%,-7%,3%,8.8%,-4%,4%,37.6%,-15%,-1%,-1.9%,-9%,6%,-8.8%
CN(C)C(=O)c1cc(Cl)cc(-c2ccccc2)c1O,1%,67%,40.5%,1%,74% (active),32.1%,-1%,68%,46.1%,-5%,38%,-6.75%,1%,86% (active),60.2%,1%,93% (active),78.8% (active)
C=C1CCC[C@@]2(C)CC[C@@H](/C(C)=C\C=C\C(C)(C)O)C[C@H]12,0%,29%,83.1% (active),-1%,32%,92.8% (active),2%,56%,92.5% (active),-5%,0%,91.8% (active),2%,28%,91.7% (active),-2%,53%,88.8% (active)
C=C(C)COc1ccccc1C(OCC)OCC,1%,21%,49.9%,7%,19%,14.9%,3%,28%,29.1%,-1%,27%,13.7%,0%,20%,31.6%,0%,39%,78.5% (active)
CC(C)CCCC(=O)CCCCCCC(=O)CCN(O)C(=O)C(N)CO (configuration not stated),98% (active),98% (active),92.9% (active),99% (active),99% (active),93.5% (active),98% (active),99% (active),94.2% (active),96% (active),97% (active),90.5% (active),99% (active),98% (active),93.4% (active),98% (active),98% (active),92% (active)
Cc1cc(C)nc(NS(=O)(=O)c2ccc(Nc3c4ccccc4nc4c(C(=O)NC(CO)(CO)CO)cccc34)cc2)n1,-11%,26%,81.8% (active),4%,-2%,-6.1%,0%,-8%,4.9%,39%,-2%,42.4%,4%,12%,4.45%,-3%,4%,-8.4%
CCN(CC)CCNc1cc(C)nc2c1ccc1c2ccc2c(NCCN(CC)CC)cc(C)nc21,-3%,96% (active),62.3%,18%,98% (active),98% (active),-3%,96% (active),54.5%,-16%,95% (active),93% (active),-2%,90% (active),96% (active),-3%,97% (active),96.4% (active)
O=C(/C=C/c1cc(O)c(O)cc1O)OCCc1ccccc1,17%,50%,47.1%,16%,61%,75.5% (active),20%,64%,69.8%,32%,33%,53.7%,25%,68%,66%,21%,75% (active),68.5%
N#CC(Br)(C#N)Cc1ccccc1,1%,100% (active),98.8% (active),8%,100% (active),99.6% (active),-11%,90% (active),99.1% (active),-10%,99% (active),99.2% (active),9%,100% (active),99.5% (active),-10%,100% (active),99.3% (active)
O=C(NC1=Nc2c(ncn2COCCO)S(=O)(=O)[N-]1)c1ccccc1.[Ag+],100% (active),99% (active),98.3% (active),100% (active),100% (active),98.2% (active),99% (active),99% (active),98.5% (active),99% (active),99% (active),86% (active),100% (active),99% (active),98.3% (active),99% (active),99% (active),97.3% (active)
COC1=CC(=O)C(C#CCOCc2ccccc2)=CC1=O,12%,99% (active),99.1% (active),0%,99% (active),99.2% (active),-6%,79% (active),99% (active),-8%,98% (active),94.7% (active),-16%,99% (active),93% (active),8%,99% (active),98.8% (active)
O=C(CSc1nnc(-c2ccc(N=Cc3ccc(Cl)cc3)cc2)o1)Nc1ccc(Cl)cc1Cl,14%,99% (active),95.8% (active),-1%,99% (active),99.2% (active),17%,100% (active),95.9% (active),27%,99% (active),91.2% (active),12%,100% (active),98.5% (active),30%,99% (active),97.9% (active)
CCOC(=O)c1nc(SC)sc1NC(=O)c1ccccc1Cl,1%,1%,19.4%,-5%,-5%,-15.6%,4%,4%,77.8% (active),-13%,-13%,27.8%,-14%,-14%,30.4%,-5%,-5%,-8.2%
